ChEMBL document CHEMBL3988442, “University of Dundee, Small-Polar-MMV Screening Library” (2021)
For some assays here: Results with a measured potency or affinity are listed apart.

Experiments:
Set-up in all cases: scale not given: direction of the effect not stated beside the values
[1] = target: Protein translocase subunit SecA (Escherichia coli (strain K12)) (UniProt P10408); assay: Assay to Identify E. coli SecA ATPase Inhibitors; type: functional; details: 30 µM
[2] = target: T1, Ubiquitin-activating enzyme e1, putative (Leishmania donovani (strain BPK282A1)) (UniProt E9BSI1); assay: Leishmania donovani Ubiquitin Activating Enzyme (LdE1); type: functional; details: 30 µM
T1 sequence (whole entry): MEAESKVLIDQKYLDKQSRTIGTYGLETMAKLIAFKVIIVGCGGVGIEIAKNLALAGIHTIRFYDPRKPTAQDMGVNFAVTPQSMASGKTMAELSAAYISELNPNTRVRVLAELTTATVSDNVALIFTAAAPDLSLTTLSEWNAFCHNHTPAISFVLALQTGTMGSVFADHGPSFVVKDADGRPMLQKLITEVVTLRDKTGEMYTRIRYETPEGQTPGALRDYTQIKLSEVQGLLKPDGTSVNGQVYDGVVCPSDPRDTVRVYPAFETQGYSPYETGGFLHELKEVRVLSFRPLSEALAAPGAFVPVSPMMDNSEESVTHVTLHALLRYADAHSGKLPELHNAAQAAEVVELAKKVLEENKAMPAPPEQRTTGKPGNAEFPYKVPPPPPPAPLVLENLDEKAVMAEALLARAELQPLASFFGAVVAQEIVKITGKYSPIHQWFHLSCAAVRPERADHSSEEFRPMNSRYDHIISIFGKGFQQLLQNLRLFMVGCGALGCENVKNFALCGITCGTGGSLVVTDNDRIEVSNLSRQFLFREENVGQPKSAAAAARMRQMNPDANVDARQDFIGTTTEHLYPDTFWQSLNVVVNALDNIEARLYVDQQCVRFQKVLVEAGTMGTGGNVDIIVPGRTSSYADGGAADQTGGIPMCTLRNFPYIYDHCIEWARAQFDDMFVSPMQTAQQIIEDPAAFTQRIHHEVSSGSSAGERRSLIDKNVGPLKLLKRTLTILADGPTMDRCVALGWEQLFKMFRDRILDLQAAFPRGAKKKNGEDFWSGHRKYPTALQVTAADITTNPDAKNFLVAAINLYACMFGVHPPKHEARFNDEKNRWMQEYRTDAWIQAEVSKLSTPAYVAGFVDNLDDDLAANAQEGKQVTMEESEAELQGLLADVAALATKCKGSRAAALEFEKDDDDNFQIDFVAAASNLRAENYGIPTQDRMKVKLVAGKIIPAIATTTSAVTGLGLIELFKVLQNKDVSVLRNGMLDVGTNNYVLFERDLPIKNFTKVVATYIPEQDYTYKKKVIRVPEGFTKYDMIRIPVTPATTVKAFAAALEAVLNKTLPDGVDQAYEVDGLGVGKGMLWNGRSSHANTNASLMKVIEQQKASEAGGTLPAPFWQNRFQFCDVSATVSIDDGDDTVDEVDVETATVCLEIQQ

[3] = target: AMP-activated protein kinase, AMPK (Homo sapiens) (UniProt P54646+O43741+P54619+Q9UGJ0+Q9Y478+Q13131+Q9UGI9); assay: AMP-dependent Kinase enzyme assay. An in vitro enzyme assay that detects ADP turnover that is directly proportional to AMPK activity. This uses naive AMPK that is activated during the assay with MK-8722; type: functional; details: 30 µM
[4] = target: Sialic acid-binding Ig-like lectin 9 (Homo sapiens) (UniProt Q9Y336); assay: Hs-Siglec9 ALPHAscreen SOP 20170721; details: 10 µM
Trypanosoma cruzi = assay: Trypanosoma cruzi phosphomannomutase and mannose-1-phosphate guanylyltransferase assay; type: functional; details: 10 µM
[5] = target: T2, Arginase-2, mitochondrial (Homo sapiens) (UniProt P78540); assay: in vitro enzyme assay to detect the production of urea directly proportional to the activity of Arginase II; type: functional; details: 33.3 µM; also: in the data most compounds retested in dose-response had high values
T2 sequence (whole entry): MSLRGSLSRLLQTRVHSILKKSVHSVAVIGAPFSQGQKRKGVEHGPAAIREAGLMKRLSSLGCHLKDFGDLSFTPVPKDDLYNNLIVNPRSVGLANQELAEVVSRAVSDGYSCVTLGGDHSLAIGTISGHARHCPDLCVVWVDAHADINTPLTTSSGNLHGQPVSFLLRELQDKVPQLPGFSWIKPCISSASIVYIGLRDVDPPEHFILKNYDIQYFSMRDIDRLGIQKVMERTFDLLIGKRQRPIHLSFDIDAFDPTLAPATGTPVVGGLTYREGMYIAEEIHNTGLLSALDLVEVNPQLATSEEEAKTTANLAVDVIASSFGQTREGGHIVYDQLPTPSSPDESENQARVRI

[6] = target: T3, Proteasome subunit beta (Trypanosoma cruzi) (UniProt O96673); assay: Trypanosoma cruzi proteasome chymotrypsin-like activity (TcProtChymo) assay.; also: in the data most compounds retested in dose-response had high values; type: functional; details: 9.37 µM
T3 sequence (whole entry): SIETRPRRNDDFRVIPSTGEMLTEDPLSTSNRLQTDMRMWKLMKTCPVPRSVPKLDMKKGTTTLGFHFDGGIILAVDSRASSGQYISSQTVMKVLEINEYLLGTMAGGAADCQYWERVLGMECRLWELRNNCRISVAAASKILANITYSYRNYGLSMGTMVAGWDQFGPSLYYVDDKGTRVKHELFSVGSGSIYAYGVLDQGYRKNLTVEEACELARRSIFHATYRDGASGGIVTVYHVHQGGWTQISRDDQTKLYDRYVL

Homo sapiens = organism: Homo sapiens; assay: To identify inhibition of the IFN signalling (Jak-Stat) pathway via expression of an eGFP reporter gene under the control of an IFN-stimulated response element (ISRE) containing MxA promoter.; type: functional; details: 30 µM
[7] = target: T4, Tyrosyl-tRNA synthetase, putative (Trypanosoma cruzi (strain CL Brener)) (UniProt Q4DSP6); assay: Trypanosoma cruzi tyrosyl tRNA synthetase (TcYRS) _High Tyrosine SOP; type: functional; details: 30 µM; also: in the data most compounds retested in dose-response had high values
T4 sequence (whole entry): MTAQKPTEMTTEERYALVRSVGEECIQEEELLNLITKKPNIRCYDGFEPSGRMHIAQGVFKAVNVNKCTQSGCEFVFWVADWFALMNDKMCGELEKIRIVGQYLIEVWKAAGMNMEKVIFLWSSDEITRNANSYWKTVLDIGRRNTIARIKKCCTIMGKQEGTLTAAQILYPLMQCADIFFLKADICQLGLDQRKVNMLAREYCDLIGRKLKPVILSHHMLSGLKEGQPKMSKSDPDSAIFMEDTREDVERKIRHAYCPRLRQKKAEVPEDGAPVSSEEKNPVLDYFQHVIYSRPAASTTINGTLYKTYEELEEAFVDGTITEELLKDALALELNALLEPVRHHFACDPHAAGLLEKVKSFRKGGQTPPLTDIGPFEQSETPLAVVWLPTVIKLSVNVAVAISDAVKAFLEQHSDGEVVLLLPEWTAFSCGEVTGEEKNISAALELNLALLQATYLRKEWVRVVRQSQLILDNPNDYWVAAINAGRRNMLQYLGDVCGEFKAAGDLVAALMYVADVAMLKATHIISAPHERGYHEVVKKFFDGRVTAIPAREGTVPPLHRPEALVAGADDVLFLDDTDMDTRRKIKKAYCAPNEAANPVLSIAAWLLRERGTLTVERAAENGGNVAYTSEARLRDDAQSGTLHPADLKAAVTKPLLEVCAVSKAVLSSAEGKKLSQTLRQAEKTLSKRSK

[8] = target: T4, Tyrosyl-tRNA synthetase, putative (Trypanosoma cruzi (strain CL Brener)); assay: Trypanosoma cruzi tyrosyl tRNA synthetase (TcYRS) SOP; type: functional; details: 30 µM
[9] = target: Chromo domain-containing protein 1 (Saccharomyces cerevisiae (strain ATCC 204508 / S288c) (Baker's yeast)) (UniProt P32657); assay: ScCHD-1 Enzyme Inhibition Assay; type: functional; details: 30 µM; also: in the data most compounds retested in dose-response had high values
Chromo domain-containing protein 1 (Saccharomyces cerevisiae (strain ATCC 204508 / S288c) (Baker's yeast)), sequence (P32657 whole entry, the tested form may be a part): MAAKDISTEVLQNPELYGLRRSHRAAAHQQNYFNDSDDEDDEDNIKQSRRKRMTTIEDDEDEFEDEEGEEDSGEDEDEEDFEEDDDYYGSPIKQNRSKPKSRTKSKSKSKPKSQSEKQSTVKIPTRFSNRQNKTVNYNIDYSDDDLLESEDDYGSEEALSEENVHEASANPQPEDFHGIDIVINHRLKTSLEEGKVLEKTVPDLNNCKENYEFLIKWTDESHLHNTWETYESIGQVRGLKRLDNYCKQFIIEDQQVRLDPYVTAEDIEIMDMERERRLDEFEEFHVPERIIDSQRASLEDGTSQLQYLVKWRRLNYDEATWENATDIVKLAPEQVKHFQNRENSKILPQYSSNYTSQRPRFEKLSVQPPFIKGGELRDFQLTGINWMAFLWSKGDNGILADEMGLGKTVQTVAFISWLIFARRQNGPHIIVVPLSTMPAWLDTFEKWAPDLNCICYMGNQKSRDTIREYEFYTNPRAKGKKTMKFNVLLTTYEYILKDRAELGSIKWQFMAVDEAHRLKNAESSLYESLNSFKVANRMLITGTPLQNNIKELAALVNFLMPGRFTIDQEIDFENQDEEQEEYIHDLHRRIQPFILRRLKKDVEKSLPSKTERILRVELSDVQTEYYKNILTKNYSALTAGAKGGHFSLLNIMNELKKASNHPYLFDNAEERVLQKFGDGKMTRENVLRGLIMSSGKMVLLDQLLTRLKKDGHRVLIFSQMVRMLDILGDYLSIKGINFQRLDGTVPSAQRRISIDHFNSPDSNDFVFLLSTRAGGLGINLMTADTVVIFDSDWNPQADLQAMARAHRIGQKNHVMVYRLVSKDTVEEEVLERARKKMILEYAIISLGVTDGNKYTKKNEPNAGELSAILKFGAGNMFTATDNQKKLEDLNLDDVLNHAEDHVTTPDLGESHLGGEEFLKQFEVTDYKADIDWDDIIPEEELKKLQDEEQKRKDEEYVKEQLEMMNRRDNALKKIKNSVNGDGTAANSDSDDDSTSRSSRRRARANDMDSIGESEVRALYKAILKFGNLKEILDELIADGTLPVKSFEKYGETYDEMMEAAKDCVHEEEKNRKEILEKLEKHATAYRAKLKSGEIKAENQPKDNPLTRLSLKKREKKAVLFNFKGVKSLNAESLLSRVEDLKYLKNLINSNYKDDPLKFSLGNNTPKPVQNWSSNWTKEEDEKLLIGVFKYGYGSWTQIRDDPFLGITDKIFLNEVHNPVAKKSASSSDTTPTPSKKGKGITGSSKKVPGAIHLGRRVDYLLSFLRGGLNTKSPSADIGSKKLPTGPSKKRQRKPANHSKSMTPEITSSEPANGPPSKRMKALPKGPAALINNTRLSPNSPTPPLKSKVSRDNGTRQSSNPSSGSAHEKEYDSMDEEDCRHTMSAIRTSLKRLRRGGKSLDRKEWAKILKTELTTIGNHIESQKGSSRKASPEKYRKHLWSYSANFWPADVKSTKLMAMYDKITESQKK

Sialic acid-binding Ig-like lectin 9 (Homo sapiens), sequence (Q9Y336 whole entry): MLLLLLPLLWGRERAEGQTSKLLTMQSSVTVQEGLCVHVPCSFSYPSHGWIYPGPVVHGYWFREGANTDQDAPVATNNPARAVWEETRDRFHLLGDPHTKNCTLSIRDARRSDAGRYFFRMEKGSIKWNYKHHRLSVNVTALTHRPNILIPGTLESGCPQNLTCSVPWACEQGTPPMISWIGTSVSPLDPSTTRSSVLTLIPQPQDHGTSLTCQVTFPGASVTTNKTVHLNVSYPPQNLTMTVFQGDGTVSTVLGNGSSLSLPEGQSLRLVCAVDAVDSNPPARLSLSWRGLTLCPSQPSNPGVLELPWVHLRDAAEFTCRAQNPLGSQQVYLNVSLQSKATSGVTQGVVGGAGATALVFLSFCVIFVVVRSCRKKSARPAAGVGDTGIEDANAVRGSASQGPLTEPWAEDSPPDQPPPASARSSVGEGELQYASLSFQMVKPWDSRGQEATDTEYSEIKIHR
Protein translocase subunit SecA (Escherichia coli (strain K12)), sequence (P10408 whole entry): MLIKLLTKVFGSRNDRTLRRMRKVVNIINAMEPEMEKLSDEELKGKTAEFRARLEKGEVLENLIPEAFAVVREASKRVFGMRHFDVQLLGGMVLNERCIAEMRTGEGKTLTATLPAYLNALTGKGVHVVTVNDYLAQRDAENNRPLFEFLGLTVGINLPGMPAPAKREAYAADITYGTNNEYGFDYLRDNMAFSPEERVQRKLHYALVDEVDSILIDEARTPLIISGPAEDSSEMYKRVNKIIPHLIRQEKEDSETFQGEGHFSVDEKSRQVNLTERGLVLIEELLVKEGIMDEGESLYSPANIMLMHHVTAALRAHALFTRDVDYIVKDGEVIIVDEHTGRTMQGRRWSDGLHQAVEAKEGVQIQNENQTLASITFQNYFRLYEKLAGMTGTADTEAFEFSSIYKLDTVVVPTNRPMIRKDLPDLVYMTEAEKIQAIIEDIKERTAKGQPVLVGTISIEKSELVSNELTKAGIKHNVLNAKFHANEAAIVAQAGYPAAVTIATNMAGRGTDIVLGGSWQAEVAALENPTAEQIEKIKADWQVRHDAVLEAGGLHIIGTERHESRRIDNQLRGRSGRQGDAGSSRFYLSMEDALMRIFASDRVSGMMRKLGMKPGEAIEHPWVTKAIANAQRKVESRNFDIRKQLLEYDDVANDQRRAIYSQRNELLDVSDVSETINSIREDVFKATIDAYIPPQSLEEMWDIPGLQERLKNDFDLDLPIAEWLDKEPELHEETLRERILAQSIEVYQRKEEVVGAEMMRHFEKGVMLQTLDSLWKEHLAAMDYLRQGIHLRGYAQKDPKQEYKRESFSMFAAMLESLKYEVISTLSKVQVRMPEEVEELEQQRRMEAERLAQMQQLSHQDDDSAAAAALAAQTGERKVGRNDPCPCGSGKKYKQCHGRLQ

| SMILES | Percent Effect [1] | Percent Effect [2] | Percent Effect [3] | Percent Effect [4] | Percent Effect (Trypanosoma cruzi) | Percent Effect [5] | Percent Effect [6] | Percent Effect (Homo sapiens) | Percent Effect [7] | Percent Effect [8] | Percent Effect [9] |
| --- | --- | --- | --- | --- | --- | --- | --- | --- | --- | --- | --- |
| CCn1ccnc1CN1C[C@@H](CN2CCCC2)[C@@H](CO)C1 | -6.84% | -2.7% | -3.35% | 7.12% | -4.44% | -1.91% | 8.28% | -5.58% | 1.59% | 7.32% | -1.85% |
| CC(NC(=O)NCCNc1cnccn1)c1cccs1 (stereo not given) | -1.5% | 23.4% | 1.73% | 3.58% | 2.81% | 2.49% | 3.21% | -20.8% | 8.74% | 24.4% | -11.5% |
| NC(=O)COc1cccc(C(=O)N2CCCC(n3ccnc3)C2)c1 (stereo not given) | -0.383% | 0% | -5.3% | 11.8% | 6.41% | 0.554% | -4.67% | -2.06% | 1.98% | 11% | 2.43% |
| COc1ccc(-n2ccc(C(=O)N3CCC(C(N)=O)C3)n2)cc1 (stereo not given) | -7.71% | 8.11% | -1.34% | 6.17% | -4.55% | 1.29% | -1.44% | 16.4% | 2.97% | 3.66% | -1.19% |
| O=C1COC2(CCN(Cc3ccoc3)CC2)CN1c1ccsc1 | 0.00228% | 18.7% | 6.94% | -2.69% | -0.591% | 1.63% | 14.4% | -27.3% | 7.45% | 11.5% | -2.01% |
| COc1ccc(CN2CCCC(Cn3nc(C)nc3C)C2)cc1F (stereo not given) | -2.67% | -3.8% | 7.97% | -1.91% | 5.64% | -1.94% | 0% | 5.94% | -2.08% | 2.53% | 4.68% |
| Cn1c(C(F)(F)F)nn(CCNC(=O)c2cnc3ccccc3n2)c1=O | -2.81% | 13.7% | 4.14% | 14.5% | 3.33% | 0.909% | -1.95% | -0.549% | 3.23% | 12.5% | -3.18% |
| COCCCC1(CO)CCCN(CCc2ccccc2)C1 (stereo not given) | -1.32% | -2.74% | -1.63% | -2.32% | -5.09% | 0.909% | -0.887% | -2.97% | 1.07% | 2.5% | -2.34% |
| NC(=O)C1CCN(c2nc3nccc(-c4ccccn4)c3c(=O)[nH]2)CC1 | -4.8% | 18.4% | 0.528% | -4.82% | 0.0974% | -2.37% | 22% | 2.93% | 8.51% | 23.4% | 7.17% |
| Cc1c(C)n(-c2ccccn2)c2nc3c(c(N)c12)CCCC3 | -1.37% | -14.7% | 7.92% | 7.22% | -3.34% | -10% | 25.1% | 5.7% | 1.06% | -51.3% | -7.7% |
